Among all 1,100 compounds or so, about 210 (19%) were called active. How the calls were made is not given here. A selection follows. Entries with a potency or affinity are not part of this list.

The experiment can be described thus: host cell cytotoxicity, dose response, cytotoxicity control for SV40 T antigen inhibitor project, selected hits (AID 2102).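 Further: cells exposed to compounds for 72 hours.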 The settings on record: Host cell viability cytotoxicity counter-screen; series mostly up to 50 µM. For orientation: A counterscreen serves to expose hits that act by an unwanted route or on another target.
For the molecule `COc1cc(SC)ccc1C(=O)N1CCN(Cc2ccccc2)CC1`, the molecule was called inactive.

Consider `COc1cc(SC)ccc1C(=O)N1CCN(c2ccc(O)cc2)CC1`, for which the molecule was called inactive.

Turning to `Cc1ccc(C)c(S(=O)(=O)Nc2ccc(O)cc2)c1`, the molecule was classed as inactive.

`O=c1oc2cc(O)ccc2c2ccccc12`: the molecule was called inactive.

As for `Oc1ccc2c(c1)oc1cc(O)ccc12`, the result was inactive.

For `OC1CCN(C(=S)Nc2ccc(Nc3ccccc3)cc2)CC1`, the call was inactive.

Regarding `OCCNc1nc(Nc2ccc(O)cc2)nc2ccccc12`, the molecule was called inactive.

For `CN1CCN(c2nc(Nc3ccc(O)cc3)nc3ccccc23)CC1`, the outcome was inactive.

In the case of `Cc1ccc2oc(=O)c(/C=C(\O)C(C)(C)C)nc2c1`, the molecule was classed as inactive.

Turning to `COc1ccc(CNC(=S)N/N=C/c2ccc(O)c(OC)c2)cc1`, the molecule was classed as inactive.

Turning to `COc1cc2c(cc1NC(=S)Nc1ccccc1C)oc1ccccc12`, the outcome was inactive.

`COc1ccc(NC2CCCN(C(=O)c3ccc(OC)o3)C2)cc1` (centres undefined): the outcome was inactive.

As for `CNC(=S)N1CCN(c2ccc(OC)cc2)CC1`, the call was inactive.

`COc1ccc(N2CCN(C(=O)NC3CC(=O)N(c4ccc(OC)cc4)C3)CC2)cc1` (centres undefined): the molecule was classed as inactive.

Regarding `COc1cc(/C=N/NC(=O)CC#N)cc(Br)c1O`, the molecule was classed as inactive.

For `COc1ccc(N2C(=O)CC(Sc3n[nH]c(-c4cccc(C)c4)n3)C2=O)cc1` (centres undefined), the molecule was classed as inactive.

Take `CC1=C(C#N)c2nc(N)c(C#N)c(C)c2/C1=C\c1ccc(-c2ccccc2C(=O)O)o1`: the outcome was inactive.

As for `COc1cc(/C=C2\N=C3CCCCCN3C2=O)ccc1O`, the molecule was classed as inactive.

For `O=c1/c(=C\c2cc([N+](=O)[O-])cc([N+](=O)[O-])c2O)sc2nc3ccccc3n12`, the outcome was inactive.

In the case of `O=C1C=C(Nc2ccc(O)cc2)CC(c2ccco2)C1` (centres undefined), the molecule was called inactive.

With `O=C(O)/C=C/c1ccc(O)cc1`, the call was inactive.

For the molecule `COc1cc(-c2nc(=S)[nH][nH]2)cc(OC)c1OC`, the molecule was called inactive.

Turning to `C=CCn1c(CNc2ccccc2)nnc1SCC(=O)N/N=C/c1ccc(O)cc1O`, the molecule was classed as inactive.

As for `O=C(N/N=C/c1ccc(O)cc1)c1csc2ccccc12`, the result was inactive.

As for `CCCn1c(=O)c2ccccc2n2c(=S)[nH]nc12`, the result was inactive.

In the case of `CNC(=S)Nc1ccc(Nc2ccccc2)cc1`, the call was inactive.

In the case of `NC(=O)Nc1ccc(Nc2ccccc2)cc1`, the call was inactive.

`O=[N+]([O-])c1cccc(S(=O)(=O)N/N=C/c2ccc(O)cc2)c1`: the molecule was classed as inactive.

Turning to `O=C(CN1C(=O)/C(=C/c2ccco2)SC1=S)Nc1ccc(C(=O)O)c(O)c1`, the molecule was called inactive.

Consider `COc1cc2c(cc1OC)C[N+](C)(C)CC2`, for which the result was inactive.

As for `COc1cc(/C=N/Nc2nncn2/N=C/c2ccc(O)c(OC)c2)ccc1O`, the molecule was classed as inactive.

On to `N#CC1=C(N)NC(=S)C(C(N)=O)C1c1ccccc1F` (centres undefined), for which the molecule was called inactive.

Take `CCNC(=S)Nc1cc(OCC)c(N2CCOCC2)cc1OCC`: the outcome was inactive.

Turning to `CCOc1cc(N2CCOCC2)c(OCC)cc1NC(C)C(=O)N1CCC(C)CC1` (centres undefined), the molecule was called inactive.

Regarding `COc1ccc(NC2CCCN(C(=O)CSc3ccccc3)C2)cc1` (centres undefined), the result was inactive.

With `CCOC(=O)C1=C(O)/C(=C\c2ccc(O)c(OCC)c2)N=C1C`, the molecule was classed as inactive.

Regarding `O=c1oc2ccccc2c2oc3cc(O)c(O)cc3c12`, the molecule was classed as inactive.

As to `O=C1NC(=O)C(c2ccccc2[N+](=O)[O-])=C1Nc1ccc(O)c(Cl)c1`, the call was inactive.

In the case of `COc1cc(/C=N/NC(=O)C2=NNC(=O)C2C)ccc1O` (centres undefined), the call was inactive.

With `O=C(c1nnsc1S(=O)c1ccc(Cl)cc1)N1CCOCC1` (centres undefined), the molecule was classed as inactive.

Regarding `CN(C)c1ccc(NC(=O)CN2CCN(CC(=O)Nc3ccc(F)cc3)CC2)cc1`, the molecule was classed as inactive.

For `CCOc1cc(/C=C2\NC(=S)N(c3c(C)n(C)n(-c4ccccc4)c3=O)C2=O)ccc1O`, the molecule was classed as inactive.

As for `O=S(=O)(NC1=NCCCCC1)c1ccc2sc(NS(=O)(=O)c3ccc4ccccc4c3)nc2c1`, the molecule was called inactive.

Consider `COc1cc(/C=C2\S/C(=N/S(=O)(=O)c3ccc(C)cc3)NC2=O)c([N+](=O)[O-])cc1OC`, for which the molecule was classed as inactive.

Take `O=S(=O)(Nc1ccc(O)cc1)c1cccc2cccnc12`: the outcome was inactive.

For `O=C(c1ccco1)N1CCN(C(=S)Nc2ccc(F)c(Cl)c2)CC1`, the result was inactive.

Turning to `CN(C)c1ccc(NC(=O)c2ccc(N3CCOCC3)nc2)cc1`, the call was inactive.

For `COc1cc(C(c2c(C)[nH][nH]c2=O)c2c(C)[nH][nH]c2=O)ccc1OC(=O)c1cccc([N+](=O)[O-])c1`, the molecule was classed as inactive.

In the case of `CCOC(=O)C1(C)C=C(Nc2ccc(O)cc2)C(=O)N1c1ccc(O)cc1` (centres undefined), the outcome was inactive.

Turning to `Cn1c(=O)oc2cc(S(=O)(=O)Nc3ccc(O)cc3)ccc21`, the outcome was inactive.

Regarding `CN(C)c1ccc(NC(=O)CSc2nnc(-c3ccco3)c(-c3ccco3)n2)cc1`, the result was inactive.

`N/C(=N\N=C\c1ccc(O)c(O)c1)c1nonc1N`: the call was inactive.

Turning to `COc1cc(/C(C)=N/NC(=O)Cc2c(C)[nH][nH]c2=O)ccc1O`, the result was inactive.

For `CN=c1scc(C)n1/N=C/c1ccc(O)cc1`, the outcome was inactive.

As to `CC1=C(C(=O)c2ccccc2)C(c2ccc(O)cc2)NC(=S)N1` (centres undefined), the result was inactive.

Turning to `Nc1nc2ccc(O)cc2s1`, the result was inactive.

For the molecule `Cc1cc2c(n1-c1ccc(C(=O)O)cc1)CCCCC2`, the call was inactive.

For `O=C(c1cccc(-c2ccc(O)cc2)c1)N1CCOCC1`, the molecule was classed as inactive.

Turning to `CC(=O)Nc1ccc(S(=O)(=O)Nc2nc3ccccc3nc2Nc2ccc(O)cc2)cc1`, the molecule was called inactive.

On to `CCOc1cc(/C=N\NC(=O)CC(=O)NCCc2ccccc2)ccc1O`, for which the outcome was inactive.

Take `Cc1cc(=O)[nH]c(N/N=C/c2c[nH]c3ccccc23)n1`: the molecule was classed as inactive.

With `CCn1cnc2cc(NCc3ccc(N(C)C)cc3)ccc21`, the result was inactive.

With `C/C(=N\NC(=O)CSc1nc2ccccc2o1)c1ccc(O)cc1`, the result was inactive.

As to `Cc1cccc(N2NC(=O)/C(=C/c3ccc(-c4ccc(Cl)c(C(=O)O)c4)o3)C2=O)c1`, the molecule was called inactive.

`C=CCn1c(SCC(=O)c2ccc(O)c(O)c2)nnc1-c1ccccc1OC`: the outcome was inactive.

As for `COc1cc(/C=N/NC(=O)c2cc(C3CC3)[nH]n2)ccc1O`, the outcome was inactive.

With `COCCCNC(=S)N/N=C/c1ccc(O)cc1O`, the molecule was classed as inactive.

Take `Nc1c(O)cccc1C(=O)O`: the molecule was classed as inactive.

Take `NC(=O)N/N=C/c1c(Sc2nnnn2-c2ccccc2)nc2ccccn2c1=O`: the result was inactive.

Consider `COc1ccc2c(c1OC)C(=O)N(c1ccc(O)cc1)C2`, for which the molecule was classed as inactive.

For `O=C1CCCC2=C1Sc1ccccc1N2`, the molecule was called inactive.

Take `CCSC1(SCC)N=C(N)C2(C#N)C(c3ccc(OC)c(OC)c3OC)C12C#N` (centres undefined): the outcome was inactive.

Take `COc1cc(/C=N/NC(=O)c2nc(C)cc(C)n2)ccc1O`: the call was inactive.

Regarding `Cc1nonc1C(=O)N/N=C/c1ccc(O)c(O)c1`, the molecule was classed as inactive.

Turning to `CC(=O)NCCc1c[nH]c2ccc(O)cc12`, the molecule was classed as inactive.

Take `COc1ccccc1N1CSC2=C(C#N)C(c3ccc(SC)cc3)CC(=O)N2C1` (centres undefined): the call was inactive.

Consider `COc1cc(/C=N/NS(=O)(=O)c2ccc(Br)cc2)ccc1O`, for which the molecule was called inactive.

For the molecule `CC(=O)c1ccc2c(c1)C1C=CCC1C(C(=O)O)N2` (centres undefined), the molecule was called inactive.

In the case of `Nc1cc(C(=O)O)c(N)c2c1C(=O)c1ccccc1C2=O`, the result was inactive.

As for `C=CCSC1=NC(=O)/C(=C/c2cccs2)S1`, the call was inactive.

Consider `N=C1/C(=C\c2ccc(SCc3ccco3)o2)C(=O)N=C2SC=NN12`, for which the outcome was inactive.

`CN1CCC/C1=C/C=C1\SC(=S)NC1=O`: the result was inactive.

`CCCC1=NN2C(=N)/C(=C\c3ccc(SCc4ccco4)o3)C(=O)N=C2S1`: the outcome was inactive.

As for `CSC1=NSC2=NC(=O)/C(=C\c3coc4ccccc4c3=O)C(=N)N12`, the result was inactive.

For `CN(C)c1ccc(NC(=O)CN2CCC(N3CCCCC3)CC2)cc1`, the molecule was classed as inactive.

Consider `N#C/C(=C\c1coc2ccc(O)cc2c1=O)C(=O)Nc1nc2ccccc2s1`, for which the outcome was inactive.

On to `O=c1c2cc(O)c(O)cc2oc2cc(O)c(C3OC(CO)C(O)C(O)C3O)c(O)c12` (centres undefined), for which the outcome was inactive.

For the molecule `CCOc1cc(NC2CS(=O)(=O)CC2O)c(OCC)cc1NC(=O)c1ccccc1` (centres undefined), the molecule was called inactive.

In the case of `CC1(C)CC(=O)C(C=Nc2ccc(O)cc2)=C(O)C1`, the result was inactive.

For `O=c1c2c3c(sc2n2c(=S)[nH]nc2n1-c1ccccc1)CCC3`, the molecule was called inactive.

Turning to `COc1ccc(-n2c(=O)c3c4c(sc3n3c(=S)[nH]nc23)CCC4)cc1`, the call was inactive.

On to `COCCCn1c(=O)c2ccccc2n2c(=S)[nH]nc12`, for which the call was inactive.

Consider `OCc1ccccc1SSc1ccccc1CO`, for which the molecule was classed as inactive.

With `O=C(O)CCNc1ccc(NCCC(=O)O)c2c1C(=O)c1ccccc1C2=O`, the outcome was inactive.

Consider `Oc1ccc(-c2nc3ccccn3c2NCc2ccco2)cc1`, for which the outcome was inactive.

As for `Oc1ccc2ccccc2c1C=Nc1ccc(N2CCOCC2)cc1`, the result was inactive.

With `Cc1ccc(-n2nnnc2C(Cl)(Cl)c2nnnn2-c2ccc(C)cc2)cc1`, the outcome was inactive.

On to `c1ccc(-c2ccc3c(c2)NCCN3)cc1`, for which the outcome was inactive.

For `Oc1ccc(/C=N/NC(=S)Nc2cccnc2)cc1`, the result was inactive.

With `CCCCC1(C)OC(=O)C(=Cc2ccc(-c3ccc(Cl)c(C(=O)O)c3)o2)C(=O)O1` (centres undefined), the molecule was classed as inactive.

Consider `O=C(O)c1ccccc1NS(=O)(=O)c1cccc(-n2sc3ccccc3c2=O)c1`, for which the result was inactive.

On to `O=c1c2ccccc2sn1-c1cc(S(=O)(=O)N2CCOCC2)ccc1N1CCCC1`, for which the molecule was called inactive.

In the case of `Nc1nc2ccc(S(=O)(=O)N3CCCCC3)cc2s1`, the call was inactive.

Regarding `C[C@]12CC[C@@H]3c4cc(O)c(O)cc4CC[C@H]3[C@@H]1CC[C@@H]2O`, the outcome was inactive.

On to `O=C(Nc1ccc(O)cc1)c1ccc(NC(=O)C2CCCO2)cc1` (centres undefined), for which the outcome was inactive.

For the molecule `COc1cc([N+](=O)[O-])ccc1NC(=O)Oc1ccc(NC(C)=O)cc1`, the molecule was called inactive.

As to `O=C1CC(=O)N(Cc2ccco2)C(=O)N1`, the result was inactive.

As for `COc1ccc(NCC(O)Cn2cnc3c2c(=O)n(C)c(=O)n3C)cc1` (centres undefined), the outcome was inactive.

As for `CCN(CC)c1ccc(NC(=O)COC(=O)c2ccc3ccccc3n2)cc1`, the molecule was called inactive.

`COc1cc(/C=c2\sc3n(c2=O)CCCN=3)ccc1O`: the result was inactive.

Turning to `Cc1nn(CC(=O)Nc2ccc(N(C)C)cc2)c(C)c1[N+](=O)[O-]`, the molecule was called inactive.

Turning to `Cc1cc(=O)oc2c(N)c(O)ccc12`, the molecule was classed as inactive.

With `Cc1cc(C)c2c(c1)NC(C(=O)O)C1CC=CC21` (centres undefined), the molecule was called inactive.

Consider `CCOc1cc(/C=N/Nc2ncnc(Cl)c2N)ccc1O`, for which the molecule was called inactive.

The record behind these values is PubChem BioAssay AID2102 (Southern Research Specialized Biocontainment Screening …, 2009).
